# According to PubChem BioAssay (NCATS):
# Several values for one entry are separate records, joined by “and”; a condition that tells them apart may be missing. Identical values can stand only once. Records with an inconclusive call do not appear. Activity calls are given as the source filed them. Unless noted, the call rests on the fitted dose curve; in most records, active means well fitted activation curve with a large enough effect; inconclusive means small, poorly fitted or top-dose-only effect; inactive means flat fitted curve, though single readings scatter.
# Tested on: not listed separately
# Test: qHTS assay for small molecule activators of the p53 signaling pathway (AID 651743; active means well fitted activation curve with a large enough effect in the signal ratio, not every such curve was filed as active; the % refers to the signal ratio; further: potency means the concentration at half of the fitted maximal effect; on activation: % of control where 0% means no effect)
# Conditions: HCT-116 p53RE-bla, beta-lactamase FRET ratio, 16 h; activation: active compounds read high
# Summary of the method: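 p53RE-bla HCT-116 cells carrying a beta-lactamase reporter under p53 response elements were exposed to compounds for 16 hours at 37 C. Reporter activity read as fluorescence after 2 hours at room temperature with LiveBLAzer B/G FRET substrate.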
SMILES,activation,Potency
COc1cc([C@H]2Oc3cc([C@H]4Oc5cc(O)cc(O)c5C(=O)[C@@H]4O)ccc3O[C@@H]2CO)ccc1O,-9.47% (inactive),
COc1ccc(C(=O)c2ccccc2)c(O)c1,-2.61% (inactive) and -3.01% (inactive),
CCCCCCCCCCCCCCCC(=O)O,1.38% (inactive),
CCCCCCCCOc1ccc(C(=O)c2ccccc2)c(O)c1,-0.0929% (inactive),
C=C[C@@]1(C)CC(=O)[C@]2(O)[C@@]3(C)[C@@H](O)CCC(C)(C)[C@@H]3[C@H](O)[C@H](OC(C)=O)[C@@]2(C)O1,-4.19% (inactive),
Oc1c(Cl)cc(Cl)c(Cl)c1Cc1c(O)c(Cl)cc(Cl)c1Cl,,7.94 µM (active) and 12.6 µM (active)
C#C[C@]1(O)CC[C@H]2[C@@H]3CCC4=Cc5oncc5C[C@]4(C)[C@H]3CC[C@@]21C,-3.96% (inactive),
NCCNc1cccc2ccccc12,1.04% (inactive),

# Tested on: not listed separately
# Test: qHTS assay for small molecule activators of the nuclear factor-kappa B (NF-kB) signaling pathway (AID 651749; active means well fitted activation curve with a large enough effect in the signal ratio; the % refers to the signal ratio; further: % of control where 0% means no effect)
# Conditions: NF-kB-bla ME-180 cells, beta-lactamase FRET ratio, 16 h; active compounds read high
# Summary of the method: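 NF-kB-bla ME-180 cells carrying a beta-lactamase reporter under an NF-kB response element, 2,000 cells/well, exposed to compound for 16 hr at 37C; FRET-based beta-lactamase fluorescence read-out of pathway activation.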
row,SMILES,activation
1,COc1ccc(C(=O)c2ccccc2)c(O)c1,0.344% (inactive) and -5.21% (inactive)
2,CCCCCCCCCCCCCCCC(=O)O,-0.401% (inactive)
3,CCCCCCCCOc1ccc(C(=O)c2ccccc2)c(O)c1,-6.3% (inactive)
4,Oc1c(Cl)cc(Cl)c(Cl)c1Cc1c(O)c(Cl)cc(Cl)c1Cl,-1.07% (inactive)
5,C#C[C@]1(O)CC[C@H]2[C@@H]3CCC4=Cc5oncc5C[C@]4(C)[C@H]3CC[C@@]21C,0.141% (inactive)
6,NCCNc1cccc2ccccc12,-0.261% (inactive) and 2.79% (inactive)

# Tested on: not listed separately
# Test: qHTS assay for small molecule disruptors of the mitochondrial membrane potential - 1 hr assay (AID 651754; calls by dose curve; further: nearly all actives have a fitted effect of over 35% in size; further: potency means the concentration at half of the fitted maximal effect)
# Conditions: series mostly up to 92.2 µM
# Summary of the method: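 HepG2, 2,000 cells/well, overnight attachment; cpd or DMSO 1 hr, 37C/5% CO2; Mito-MPS dye 30 min, 37C; fluorescence monomer (490/535) and aggregate (540/590).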
row,SMILES,Potency
1,COc1cc([C@H]2Oc3cc([C@H]4Oc5cc(O)cc(O)c5C(=O)[C@@H]4O)ccc3O[C@@H]2CO)ccc1O,18.8 µM (active)
2,Oc1c(Cl)cc(Cl)c(Cl)c1Cc1c(O)c(Cl)cc(Cl)c1Cl,2.98 µM (active)
3,NCCNc1cccc2ccccc12,inactive

# Tested on: not listed separately
# Test: qHTS assay for environmental chemicals that activate the Aryl hydrocarbon Receptor (AhR) signaling pathway (AID 651777); further: nearly all actives have a fitted effect of over 15% in size; further: potency means the concentration at half of the fitted maximal effect; on activation: % of control where 0% means no effect
# Conditions: 1A2-DRE human hepatoma cells, luciferase, 24 h; activation: active compounds read high
# Summary of the method: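 Concentration–response screening used 1,200 1A2-DRE cells per well, 24 hr compound exposure (37 C, 5% CO2), and One-Glo luminescence as the AhR-driven CYP1A2 reporter signal.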
SMILES,activation,Potency
COc1cc([C@H]2Oc3cc([C@H]4Oc5cc(O)cc(O)c5C(=O)[C@@H]4O)ccc3O[C@@H]2CO)ccc1O,0.406% (inactive),
COc1ccc(C(=O)c2ccccc2)c(O)c1,8.63% (inactive) and 11.4% (inactive),
CCCCCCCCCCCCCCCC(=O)O,0.499% (inactive),
CCCCCCCCOc1ccc(C(=O)c2ccccc2)c(O)c1,-9.5% (inactive),
C=C[C@@]1(C)CC(=O)[C@]2(O)[C@@]3(C)[C@@H](O)CCC(C)(C)[C@@H]3[C@H](O)[C@H](OC(C)=O)[C@@]2(C)O1,,17.8 µM (active)
Oc1c(Cl)cc(Cl)c(Cl)c1Cc1c(O)c(Cl)cc(Cl)c1Cl,3.13% (inactive) and 3.58% (inactive),
C#C[C@]1(O)CC[C@H]2[C@@H]3CCC4=Cc5oncc5C[C@]4(C)[C@H]3CC[C@@]21C,0.604% (inactive),
NCCNc1cccc2ccccc12,,39.8 µM (active)

# Molecular target: Peroxisome proliferator-activated receptor alpha (Homo sapiens) (UniProt Q07869)
# Test: qHTS assay for small molecule agonists of the peroxisome proliferator-activated receptor alpha (PPARalpha) signaling pathway (AID 651778); further: % of control where 0% means no effect
# Conditions: PathHunter PPARalpha complementation, chemiluminescence, 6 h; active compounds read high
# Summary of the method: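 Enzyme-fragment complementation assay in which ligand-bound PPARalpha translocates and forms an active enzyme that generates chemiluminescence. Cells were plated overnight, exposed to compound for 6 hr at 37 C, and then given detection reagent for 60 min at room temperature.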
# Sequence of Peroxisome proliferator-activated receptor alpha (Homo sapiens) (Q07869 whole entry, looked up): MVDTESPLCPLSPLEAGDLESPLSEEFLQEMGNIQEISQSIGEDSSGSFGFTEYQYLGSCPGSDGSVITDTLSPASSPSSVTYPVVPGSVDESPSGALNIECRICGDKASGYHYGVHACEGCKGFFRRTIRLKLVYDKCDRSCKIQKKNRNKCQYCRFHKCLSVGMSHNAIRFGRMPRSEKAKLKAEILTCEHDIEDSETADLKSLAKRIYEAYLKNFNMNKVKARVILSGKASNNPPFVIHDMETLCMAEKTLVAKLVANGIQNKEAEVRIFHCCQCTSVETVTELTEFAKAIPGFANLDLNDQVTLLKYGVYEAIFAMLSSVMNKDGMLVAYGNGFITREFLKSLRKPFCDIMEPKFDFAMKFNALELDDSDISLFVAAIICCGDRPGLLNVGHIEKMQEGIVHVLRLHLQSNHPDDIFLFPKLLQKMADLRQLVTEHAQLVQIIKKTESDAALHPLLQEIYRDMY
row,SMILES,max response
1,COc1cc([C@H]2Oc3cc([C@H]4Oc5cc(O)cc(O)c5C(=O)[C@@H]4O)ccc3O[C@@H]2CO)ccc1O,-8.58% (inactive)
2,COc1ccc(C(=O)c2ccccc2)c(O)c1,1.86% (inactive) and -0.894% (inactive)
3,C=C[C@@]1(C)CC(=O)[C@]2(O)[C@@]3(C)[C@@H](O)CCC(C)(C)[C@@H]3[C@H](O)[C@H](OC(C)=O)[C@@]2(C)O1,0.227% (inactive)
4,Oc1c(Cl)cc(Cl)c(Cl)c1Cc1c(O)c(Cl)cc(Cl)c1Cl,1.56% (inactive) and 1.87% (inactive)
5,C#C[C@]1(O)CC[C@H]2[C@@H]3CCC4=Cc5oncc5C[C@]4(C)[C@H]3CC[C@@]21C,-4.33% (inactive)
6,NCCNc1cccc2ccccc12,-2.74% (inactive) and -3.34% (inactive)
